Measured values as given in the supplement of paper PMC8728848.
Shown is part of a subset that was picked to be rich in the strongest signals.

What was measured:
Assay in all cases: glycan array binding signal (z-score within array); higher = stronger binding
Details in all cases: glycan notation: IUPAC condensed, linker removed
[1] = molecular target: Fuc(a1-2)Gal(b1-4)GlcNAc(b1-3)Gal(b1-4)GlcNAc(b1-2)Man(a1-3)[Fuc(a1-2)Gal(b1-4)GlcNAc(b1-3)Gal(b1-4)GlcNAc(b1-2)Man(a1-6)]Man(b1-4)GlcNAc(b1-4)GlcNAc
How it was run: (§1)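 Arrays were curated from the Consortium for Functional Glycomics database, 3228 in total, and kept only where the protein sequence was available. Binding is expressed as a within-array Z-score. This score was averaged across arrays of the same protein sequence at different concentrations or buffers and across linkers, and negative values can be read as non-binding.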

[2] = molecular target: Fuc(a1-2)Gal(b1-4)[Fuc(a1-3)]GlcNAc(b1-3)Gal(b1-4)[Fuc(a1-3)]GlcNAc(b1-3)Gal(b1-4)[Fuc(a1-3)]GlcNAc
How it was run: as §1

[3] = molecular target: Fuc(a1-2)Gal(b1-4)[Fuc(a1-3)]GlcNAc(b1-3)GalNAc
How it was run: as §1

[4] = molecular target: Fuc(a1-2)Gal6S(b1-4)Glc6S
How it was run: as §1

[5] = molecular target: Fuc(a1-3)[Gal(b1-4)]GlcNAc(b1-6)GalNAc
How it was run: as §1

Gal(a1-2)Gal = molecular target: Gal(a1-2)Gal
How it was run: as §1

Gal(a1-3)Gal(b1-3)GlcNAc = molecular target: Gal(a1-3)Gal(b1-3)GlcNAc
How it was run: as §1

Gal(a1-3)Gal(b1-4)Glc = molecular target: Gal(a1-3)Gal(b1-4)Glc
How it was run: as §1

Gal(a1-4)GlcNAc = molecular target: Gal(a1-4)GlcNAc
How it was run: as §1

Gal(b1-2)Gal = molecular target: Gal(b1-2)Gal
How it was run: as §1

Gal(b1-3)Gal = molecular target: Gal(b1-3)Gal
How it was run: as §1

Gal(b1-3)GalNAc = molecular target: Gal(b1-3)GalNAc
How it was run: as §1

[6] = molecular target: Gal(b1-3)[Fuc(a1-4)]GlcNAc(b1-6)GalNAc
How it was run: as §1

[7] = molecular target: Gal(b1-4)GalNAc(b1-3)[Fuc(a1-2)]Gal(b1-4)GlcNAc
How it was run: as §1

[8] = molecular target: Gal(b1-4)GlcNAc(b1-3)Gal(b1-4)GlcNAc(b1-2)Man(a1-3)[Gal(b1-4)GlcNAc(b1-3)Gal(b1-4)GlcNAc(b1-2)Man(a1-6)]Man(b1-4)GlcNAc(b1-4)GlcNAc
How it was run: as §1

[9] = molecular target: Gal(b1-4)GlcNAc(b1-3)Gal(b1-4)GlcNAc(b1-2)Man(a1-3)[Gal(b1-4)GlcNAc(b1-3)Gal(b1-4)GlcNAc(b1-2)Man(a1-6)]Man(b1-4)GlcNAc(b1-4)[Fuc(a1-6)]GlcNAc
How it was run: as §1

[10] = molecular target: Gal(b1-4)GlcNAc(b1-3)Gal(b1-4)GlcNAc(b1-2)[Gal(b1-4)GlcNAc(b1-3)Gal(b1-4)GlcNAc(b1-6)]Man(a1-6)[Gal(b1-4)GlcNAc(b1-3)Gal(b1-4)GlcNAc(b1-2)Man(a1-3)]Man(b1-4)GlcNAc(b1-4)[Fuc(a1-6)]GlcNAc
How it was run: as §1

[11] = molecular target: Gal(b1-4)GlcNAc(b1-3)Gal(b1-4)GlcNAc(b1-3)Gal(b1-4)GlcNAc(b1-2)Man(a1-3)[Gal(b1-4)GlcNAc(b1-3)Gal(b1-4)GlcNAc(b1-3)Gal(b1-4)GlcNAc(b1-2)Man(a1-6)]Man(b1-4)GlcNAc(b1-4)GlcNAc
How it was run: as §1

[12] = molecular target: Gal(b1-4)GlcNAc(b1-3)[Gal(b1-4)GlcNAc(b1-6)]Gal(b1-4)GlcNAc
How it was run: as §1

[13] = molecular target: Gal(b1-4)GlcNAc(b1-3)[GlcNAc(b1-6)]Gal(b1-4)GlcNAc
How it was run: as §1

Gal(b1-4)GlcNAc6P = molecular target: Gal(b1-4)GlcNAc6P
How it was run: as §1

Gal(b1-6)Gal = molecular target: Gal(b1-6)Gal
How it was run: as §1

Gal3S(b1-3)GlcNAc = molecular target: Gal3S(b1-3)GlcNAc
How it was run: as §1

Gal3S(b1-4)Glc = molecular target: Gal3S(b1-4)Glc
How it was run: as §1

Gal3S6S(b1-4)GlcNAc6S = molecular target: Gal3S6S(b1-4)GlcNAc6S
How it was run: as §1

GalNAc(b1-3)Gal = molecular target: GalNAc(b1-3)Gal
How it was run: as §1

[14] = molecular target: GalNAc(b1-4)GlcNAc(b1-2)Man(a1-3)[GalNAc(b1-4)GlcNAc(b1-2)Man(a1-6)]Man(b1-4)GlcNAc(b1-4)GlcNAc
How it was run: as §1

GalNAc(b1-4)GlcNAc6S = molecular target: GalNAc(b1-4)GlcNAc6S
How it was run: as §1

Glc(a1-6)Glc(a1-6)Glc = molecular target: Glc(a1-6)Glc(a1-6)Glc
How it was run: as §1

GlcA(b1-6)Gal = molecular target: GlcA(b1-6)Gal
How it was run: as §1

[15] = molecular target: GlcNAc(a1-4)Gal(b1-4)GlcNAc(b1-3)Gal(b1-4)[Fuc(a1-3)]GlcNAc(b1-3)Gal(b1-4)[Fuc(a1-3)]GlcNAc
How it was run: as §1

[16] = molecular target: GlcNAc(b1-3)Gal(b1-3)GalNAc
How it was run: as §1

GlcNAc(b1-3)Gal(b1-4)Glc = molecular target: GlcNAc(b1-3)Gal(b1-4)Glc
How it was run: as §1

[17] = molecular target: GlcNAc(b1-3)Gal(b1-4)GlcNAc(b1-6)[Gal(b1-3)]GalNAc
How it was run: as §1

Kdn(a2-3)Gal(b1-3)GalNAc = molecular target: Kdn(a2-3)Gal(b1-3)GalNAc
How it was run: as §1

[18] = molecular target: Man(a1-2)Man(a1-2)Man(a1-3)Man
How it was run: as §1

[19] = molecular target: Man(a1-2)Man(a1-3)[Man(a1-2)Man(a1-6)]Man(a1-6)[Man(a1-2)Man(a1-2)Man(a1-3)]Man
How it was run: as §1

Man(a1-3)[Man(a1-6)]Man = molecular target: Man(a1-3)[Man(a1-6)]Man
How it was run: as §1

[20] = molecular target: Man(a1-3)[Man(a1-6)]Man(a1-6)[Man(a1-2)Man(a1-3)]Man(b1-4)GlcNAc(b1-4)GlcNAc
How it was run: as §1

Man(a1-6)Man = molecular target: Man(a1-6)Man
How it was run: as §1

[21] = molecular target: Neu5Ac(a2-3)Gal(b1-3)GalNAc(b1-3)Gal(a1-4)Gal(b1-4)Glc
How it was run: as §1

[22] = molecular target: Neu5Ac(a2-3)Gal(b1-4)GlcNAc(b1-2)Man
How it was run: as §1

[23] = molecular target: Neu5Ac(a2-3)Gal(b1-4)GlcNAc(b1-3)Gal
How it was run: as §1

[24] = molecular target: Neu5Ac(a2-3)Gal(b1-4)GlcNAc(b1-3)Gal(b1-4)GlcNAc(b1-3)Gal(b1-4)GlcNAc
How it was run: as §1

[25] = molecular target: Neu5Ac(a2-3)Gal(b1-4)GlcNAc(b1-3)Gal(b1-4)[Fuc(a1-3)]GlcNAc
How it was run: as §1

[26] = molecular target: Neu5Ac(a2-3)Gal(b1-4)GlcNAc(b1-6)[Neu5Ac(a2-3)Gal(b1-3)]GalNAc
How it was run: as §1

[27] = molecular target: Neu5Ac(a2-6)Gal(b1-3)GlcNAc(b1-3)[Gal(b1-4)GlcNAc(b1-6)]Gal(b1-4)Glc
How it was run: as §1

Neu5Ac(a2-6)Gal(b1-4)Glc = molecular target: Neu5Ac(a2-6)Gal(b1-4)Glc
How it was run: as §1

[28] = molecular target: Neu5Ac(a2-6)Gal(b1-4)GlcNAc(b1-2)Man(a1-3)[Gal(b1-4)GlcNAc(b1-2)Man(a1-6)]Man(b1-4)GlcNAc(b1-4)GlcNAc
How it was run: as §1

[29] = molecular target: Neu5Ac(a2-6)Gal(b1-4)GlcNAc(b1-2)Man(a1-3)[Man(a1-6)]Man(b1-4)GlcNAc(b1-4)GlcNAc
How it was run: as §1

[30] = molecular target: Neu5Ac(a2-6)Gal(b1-4)GlcNAc(b1-3)Gal(b1-4)GlcNAc(b1-3)GalNAc
How it was run: as §1

[31] = molecular target: Neu5Ac(a2-6)Gal(b1-4)GlcNAc(b1-6)GalNAc
How it was run: as §1

[32] = molecular target: Neu5Ac(a2-8)Neu5Ac(a2-8)Neu5Ac(a2-3)[Gal(b1-3)GalNAc(b1-4)]Gal(b1-4)Glc
How it was run: as §1

[33] = molecular target: Neu5Ac(a2-8)Neu5Gc(a2-3)Gal(b1-4)GlcNAc
How it was run: as §1

[34] = molecular target: Neu5Gc(a2-6)Gal(b1-4)GlcNAc
How it was run: as §1

B1: LngA (Escherichia coli) (protein)
chain: MLSVYNRTQKFKAEARKKIAKYHELRKQRGMSLLEVIIVLGIIGTIAAGVVILAQRAFDSRAVTDLVTNTNTVRVRMKDAYQRDGKYPDFVDPLSLTANTIKTDTSGIPAAQLVQLGKITPDEVRNNISGDFIAIGGALTSNGAQVKKGFAIELNGLSQEQCRSILGQVGNNWEYVAIGTSASGSYAMTATGVDMSVAASTTVLRSLGNNGQTTLTADKILSTCTAQVNSITLGSR
glycan array binding signal (z-score) [1]: -0.248 | glycan array binding signal (z-score) [2]: -0.414 | glycan array binding signal (z-score) [3]: 0.215 | glycan array binding signal (z-score) [4]: 0.398 | glycan array binding signal (z-score) [5]: -0.182 | glycan array binding signal (z-score) (Gal(a1-2)Gal): 0.247 | glycan array binding signal (z-score) (Gal(a1-3)Gal(b1-3)GlcNAc): 2.92 | glycan array binding signal (z-score) (Gal(a1-3)Gal(b1-4)Glc): -0.144 | glycan array binding signal (z-score) (Gal(a1-4)GlcNAc): -0.206 | glycan array binding signal (z-score) (Gal(b1-2)Gal): 2.94 | glycan array binding signal (z-score) (Gal(b1-3)Gal): -0.316 | glycan array binding signal (z-score) (Gal(b1-3)GalNAc): -0.143 | glycan array binding signal (z-score) [6]: -0.438 | glycan array binding signal (z-score) [7]: -0.632 | glycan array binding signal (z-score) [8]: 3.2 | glycan array binding signal (z-score) [9]: -0.289 | glycan array binding signal (z-score) [10]: 4.27 | glycan array binding signal (z-score) [11]: 3.43 | glycan array binding signal (z-score) [12]: -0.205 | glycan array binding signal (z-score) [13]: -0.507 | glycan array binding signal (z-score) (Gal(b1-4)GlcNAc6P): 4.74 | glycan array binding signal (z-score) (Gal(b1-6)Gal): 0.393 | glycan array binding signal (z-score) (Gal3S(b1-3)GlcNAc): -0.1 | glycan array binding signal (z-score) (Gal3S(b1-4)Glc): 4.16 | glycan array binding signal (z-score) (Gal3S6S(b1-4)GlcNAc6S): 2.24 | glycan array binding signal (z-score) (GalNAc(b1-3)Gal): 0.532 | glycan array binding signal (z-score) [14]: -0.153 | glycan array binding signal (z-score) (GalNAc(b1-4)GlcNAc6S): -0.467 | glycan array binding signal (z-score) (Glc(a1-6)Glc(a1-6)Glc): 0.075 | glycan array binding signal (z-score) (GlcA(b1-6)Gal): 0.408 | glycan array binding signal (z-score) [15]: 0.38 | glycan array binding signal (z-score) [16]: 0.147 | glycan array binding signal (z-score) (GlcNAc(b1-3)Gal(b1-4)Glc): -0.256 | glycan array binding signal (z-score) [17]: -0.006 | glycan array binding signal (z-score) (Kdn(a2-3)Gal(b1-3)GalNAc): -0.202 | glycan array binding signal (z-score) [18]: -0.556 | glycan array binding signal (z-score) [19]: -0.506 | glycan array binding signal (z-score) (Man(a1-3)[Man(a1-6)]Man): -0.411 | glycan array binding signal (z-score) [20]: -0.239 | glycan array binding signal (z-score) (Man(a1-6)Man): 3.82 | glycan array binding signal (z-score) [21]: -0.375 | glycan array binding signal (z-score) [22]: 3.6 | glycan array binding signal (z-score) [23]: -0.531 | glycan array binding signal (z-score) [24]: -0.508 | glycan array binding signal (z-score) [25]: 2.73 | glycan array binding signal (z-score) [26]: -0.439 | glycan array binding signal (z-score) [27]: -0.533 | glycan array binding signal (z-score) (Neu5Ac(a2-6)Gal(b1-4)Glc): -0.2 | glycan array binding signal (z-score) [28]: -0.321 | glycan array binding signal (z-score) [29]: -0.28 | glycan array binding signal (z-score) [30]: -0.361 | glycan array binding signal (z-score) [31]: 2.77 | glycan array binding signal (z-score) [32]: -0.06 | glycan array binding signal (z-score) [33]: -0.319 | glycan array binding signal (z-score) [34]: -0.433
